Sm TGR block: S. mansoni TGR enzyme inhibition. Q962Y6. purified TGR, DTNB reduction, TNB absorbance 405 nm. 360,000 compounds, 3% hits. Potency, µM (titrated, usually from 114 µM), inactives show at the top dose activity change, negative = inhibition, most hits filed as inhibitors. AID 485364; active means well fitted inhibition curve with a large enough effect; inconclusive means small, poorly fitted or top-dose-only effect; inactive means no such curve, though single readings can be large or run the other way; further: nearly all actives have a fitted effect of over 60% in size
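TGR 20 nM + NADPH 100 uM (dispensed conc.), cpd preinc 15 min RT; start with NADPH (500 uM addition) then DTNB (15 mM addition). Kinetic TNB absorbance, 405 nm filter. Four-parameter Hill fit across titration.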
VACV mCherry inh: inhibitors of vaccinia virus infection (mCherry reporter signal); Vaccinia virus mCherry reporter infection, fluorescence; Potency, µM (doses to about 36.5 µM), for inactives: at the top dose activity change, negative = inhibition, most hits filed as inhibitors; 310,000 compounds, 0.63% hits; AID 720579; calls by dose curve; tested in A549 cells; further: nearly all actives have a fitted effect of over 35% in size
Marburg entry inh: inhibitors of Marburg virus binding or cell entry. AID 540276. 300,000 compounds, 1.8% hits. Potency, µM (doses to about 37.8 µM), without a hit: top-dose activity change, negative = inhibition, most hits filed as inhibitors. Marburg virus pseudotyped entry inhibition, cell reporter; calls by dose curve; tested in HEK293 cells
FMDV antiviral: antivirals against foot and mouth disease virus; FMDV antiviral cell-based qHTS; Potency, µM (top dose mostly 57.9 µM), for the others: top-dose activity change, negative = inhibition, most hits filed as inhibitors; 410,000 compounds, 1.2% hits; calls by dose curve; tested in HEK293T cells; further: read-out not given here; nearly all actives have a fitted effect of over 45% in size
Lassa entry inh: Lassa virus entry inhibition. Lassa virus pseudotype entry inhibition, cell reporter. Potency, µM (series often up to 37.9 µM), for the others: top-dose activity change, negative = inhibition, most hits filed as inhibitors. 300,000 compounds, 1.2% hits; calls by dose curve; tested in HEK293 cells; further: nearly all actives have a fitted effect of over 50% in size
VACV Venus inh: inhibitors of vaccinia virus (Venus reporter). Vaccinia virus Venus reporter expression, fluorescence. Potency, µM (top dose mostly 36.5 µM), for the others: top-dose activity change, negative = inhibition, most hits filed as inhibitors. 330,000 compounds, 0.46% hits. AID 720580; calls by dose curve; tested in A549 cells; further: nearly all actives have a fitted effect of over 30% in size
Numbers without * were called inactive; i = inactive; ? = inconclusive; · = no result shown; [ ] = dose if it differs, or a comment. Only some compounds are listed: those with a hit (about 5.4% of all), similar ones and a draw of the others. On the % scale 0 is the no-effect control and ±100 the full control effect; potency means the concentration at half of the fitted maximal effect.

SMILES | Sm TGR block | VACV mCherry inh | Marburg entry inh | FMDV antiviral | Lassa entry inh | VACV Venus inh
N#Cc1ccc(S(=O)(=O)N2CCC(Oc3cccc(C(F)(F)F)c3)CC2)cc1 | 1% | -9% | -1%[46.1 µM] | -29% | 0%[46.1 µM] | -16%
COc1ccc(-c2csc(NC(=O)CSCc3c(C)noc3C)n2)cc1OC | -2% | -3% | ? | 40µM* | 11µM* | -16%
C=CCN1C(=O)[C@]2(O[C@H](C)CC3=CCCC32)c2c(Br)cccc21 (stereo partly specified) | · | · | 2%[14.2 µM] | · | ? | ·
CCC1CC2C(=O)C(c3nc(C)cs3)=COC2CC1O (stereo unspecified) | · | · | 0%[46.1 µM] | · | · | ·
N#Cc1c2c(c(Cl)n3c1nc1ccccc13)CCCC2 | · | -27% | · | · | · | ?
CC(C)C(C(=O)O)N1C(=O)/C(=C/C=C/c2ccco2)SC1=S (stereo unspecified) | 11µM* | 2% | ? | 0% | -3% | 42%
S=c1[nH]nc(COc2ccccc2)n1/N=C/c1ccc(Br)s1 | 15% | -11% | 21% | -10% | ? | -6%
Cc1cc(C)c(Cn2c3ccccc3c3cnn(CC(=O)NCCc4ccccc4)c(=O)c32)c(C)c1 | 14% | -11% | 0%[46.1 µM] | 0% | 2%[46.1 µM] | -9%
CC(=NCc1ccco1)c1c(O)n(-c2ccccc2C)c(=O)[nH]c1=O | -29% | -7% | 14% | -14% | ? | -15%
O=C(Nc1ccc2c(c1)CCC2)c1cnn2c1NC(=C1CC1)C=C2C(F)F | · | -6% | · | · | · | -17%
COc1cc2c(cc1OC)CN(C(=O)c1ccc([N+](=O)[O-])o1)CC2 | 28µM* | -15% | -13%[46.1 µM] | -21% | -15% | -24%
O=C(O)C1Nc2c(O)cccc2C2C=CCC12 (stereo unspecified) | 8.9µM* | -16% | ? | -28% | ? | -8%
CC(=O)c1cc2c(cc1NC(=O)CCn1cnnn1)OCO2 | 50µM* | -13% | 0%[46.1 µM] | -11% | -6% | 1%
CCN(CC)c1ccc(/C=N/N=C(c2ccccc2)c2ccccc2)c(O)c1 | -10% | i | ? | -18% | 10µM* | -9%
Cc1ccc(C2CC(=O)Nc3cc4c(cc32)OCCO4)cc1 (stereo unspecified) | -9% | -12% | ? | -20% | -29%[46.1 µM] | -8%
COCCn1c(=NC(=O)c2cc(-c3cccs3)nc3ccccc23)sc2cc(S(N)(=O)=O)ccc21 | 4% | ? | 9.2µM* | -16% | ? | ?
Cc1ccc(-c2noc(CSc3nnc(Cc4ccccc4)n3-c3ccc(Cl)cc3)n2)cc1 | 4% | · | ? | -22% | 1.6µM* | ·
O=C(Nc1ccc(OCc2cc(=O)n3ccsc3n2)cc1)c1ccc(F)cc1 | 9% | -4% | 1%[46.1 µM] | -6% | -1%[46.1 µM] | -3%
Cc1ccc(OCCSc2nc(-c3ccccc3C)nc3cc(=O)[nH]n23)cc1Cl | 11% | -17% | · | -17% | 19%[46.1 µM] | -4%
CC(=NCCc1ccccc1)c1c(O)n(C)c(=O)n(C)c1=O | -5% | i | -8%[46.1 µM] | -26% | 8%[46.1 µM] | -13%
O=C(Nc1ccn(Cc2ccccc2)n1)c1ccc(F)cc1 | 10% | · | · | 31% | · | ·
C#Cc1ccc([C@H]2C=C(C(=O)N3CCN(Cc4ccccc4)CC3)O[C@@H](OCc3ccc(CO)cc3)C2)cc1 | 45µM* | -20% | · | -28% | · | ?
COc1cccc(N2CCN(C(=O)c3cccn3-c3nnc(N4CCCC4)s3)CC2)c1 | -6% | -14% | · | -3% | 10%[46.1 µM] | -14%
COc1ccc(-c2nn(CCC#N)cc2C=C(C#N)C#N)cc1 | 25µM* | · | · | -26% | · | ·
O=C(COC(=O)c1ccccc1C(=O)N1CCN(c2ccc(F)cc2)CC1)NCc1ccccc1 | -1% | -13% | ? | 25µM* | ? | ?
SMILES | Sm TGR block | VACV mCherry inh | Marburg entry inh | FMDV antiviral | Lassa entry inh | VACV Venus inh
O=C(N[C@@H]1c2ccccc2C2(CCN(Cc3c(O)ccc4ccccc34)CC2)[C@H]1O)c1ccccc1 | · | -6% | · | 13% | · | 0%
O=C(NCCc1nnc2n1CCN(Cc1ccc3c(c1)CCO3)CC2)c1ccco1 | · | -8% | · | 1% | · | -9%
O=C(COc1ccc(F)cc1)OCc1cc(=O)n2nc(C3CC3)sc2n1 | -10% | -9% | · | -26% | 27%[46.1 µM] | -1%
Cc1oc(-c2ccc(Cl)cc2)nc1CS(=O)CC(=O)NCCc1ccccc1 (stereo unspecified) | 22µM* | -9% | · | 22% | ? | -7%
COC(=O)C1=COC(C)C2CN3CCc4c([nH]c5cc(OC)c(OC)cc45)C3CC12 (stereo unspecified) | 20µM* | 3% | · | -14% | · | 17%
CCOC(=O)c1ccccc1NC(=O)Cn1cc(C(=O)c2cccc(OC)c2)c(=O)c2ccc(C)nc21 | 7% | 3% | · | -3% | -15%[46.1 µM] | 2%
CCOc1ccc(CCNC(=O)c2cn(C)c3ccc(S(=O)(=O)N4CCCCCC4)cc3c2=O)cc1OCC | 16% | -18% | ? | 8% | 18%[46.1 µM] | -3%
CCCCCCC[n+]1ccc(-c2cc[n+](CCCCCCC)cc2)cc1 | -26% | ? | ? | -7% | -27% | ?
O=C(O)CCn1cc(C=C2C(=O)NC(=S)NC2=O)c(-c2ccccc2)n1 | 79µM* | -11% | ? | -5% | 4% | 1%
COc1cc(Cl)c(C)cc1NC(=O)CCn1cnc2onc(-c3ccc(F)cc3)c2c1=O | -3% | -15% | · | 0% | -9%[46.1 µM] | -10%
COc1ccc(CNC(=O)c2sc(=O)n(Cc3ccc(-c4ccccc4)cc3)c2C)cc1OC | · | -15% | · | 16µM* | · | -25%
COc1cc2c(cc1OC)C(C1C(=O)CCCC1=O)N(C(=O)CCl)CC2 (stereo unspecified) | -32% | · | -1% | 5% | -2% | ·
Cc1cc(C)cc(-n2c(C)nc3cc(C(=O)NCc4ccccc4Cl)ccc32)c1 | 5% | 10% | · | -5% | 21%[46.1 µM] | -9%
O=C(O)c1ccc(NC(=S)NC(=O)c2ccc3ccccc3c2)cc1 | 0% | -17% | -17% | 1% | 10% | -10%
CSCCC1C(C#N)=C(N)Oc2n[nH]c(-c3cccs3)c21 (stereo unspecified) | 13µM* | -1% | ? | -9% | 24% | -5%
COc1ccc(N2CCN(C(=O)CSc3nnnn3-c3ccc4c(c3)OCCO4)CC2)cc1 | -6% | -30% | -6% | · | 2.9µM* | -28%
O=C(NCCOCCn1c(=O)oc2ccccc21)Nc1ccc(F)cc1F | 0% | 15% | 0%[46.1 µM] | -14% | -7%[46.1 µM] | 22%
Cc1cc(C)nc(NS(=O)(=O)c2ccc(NC(=S)NC(=O)CC(C)C)cc2)n1 | ? | 11µM* | ? | 110% | -24% | 11µM*
CC(=O)Nc1ccc(N2CCCC2)cc1 | 35µM* | i | 1% | -2% | -6% | -18%
COC1=C(OC)CC2=C(CCN=C2/C(=N\O)C2CCC(OC)C(OC)C2)C1 (stereo unspecified) | · | · | -4%[46.1 µM] | · | · | ·
COC(=O)c1cc(=O)n(Cc2ccc3c(c2)OCO3)c(=Nc2ccc(F)cc2)s1 | 5% | ? | 0% | 13µM* | · | -12%
CCCCC(CC)C(=O)Nc1ncc([N+](=O)[O-])s1 (stereo unspecified) | -1% | 10µM* | ? | ? | ? | ?
Cc1ccc(O)c(-c2n[nH]c3c2C(c2ccccc2F)N(Cc2ccco2)C3=O)c1 (stereo unspecified) | 3% | -11% | ? | ? | ? | -13%
Cc1sc2nc(CN3CCCCC3)nc(Cl)c2c1C | 50µM* | -9% | -34% | ? | ? | -14%
Cc1cccc(CNC(=O)CCCn2c(=O)c3cccn3c3ccc(F)cc32)c1 | 0% | -14% | · | -22% | 2%[46.1 µM] | -12%
